Screening results (PubChem)
A selection: hits, their analogues and other compounds. The true share with any hit is near 4.8%.
ssDAF12 agonist = S. stercoralis DAF-12 nuclear receptor activators, primary screen, cell-based, luminescence, HEK293, GRIP1 co-expression, lit1-tk-luc | Nuclear hormone receptor DAF-12 (Strongyloides stercoralis) | HEK293 ssDAF-12/GRIP1 lit1-tk-luc reporter; % of 3 µM dafachronic acid response | activation, % at 6.8 µM | actives 1% (n = 370,000) | AID 652126, 2013;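 active = activation above the mean over all tested compounds plus 3 SD, cut at about 0.9% in these data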
DAX1 inh-1 = DAX1 (NR0B1) inhibitors on StAR promoter, primary screen, cell-based, luminescence, SF-1 (NR5A1), full-length DAX-1; AID 652010, 2013; HEK293T StAR-luciferase reporter, SF-1/DAX-1 repression relief; inhibition, % at 6.8 µM; actives 1.1% (n = 370,000);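 active = inhibition above the mean over all tested compounds plus 3 SD, cut at about 3.6% in these data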;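 also: higher inhibition means more luminescence from relief of DAX-1 repression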
SMARCA2 activ = SMARCA2 (BRM) function activators, primary screen, cell-based, luminescence, high throughput; AID 652017, 2013; MG213 cells, MMTV-luciferase reporter, dexamethasone, overnight; activation, % at 9.1 µM; actives 1% (n = 370,000); in the data active = activation above about 7.8%
DAX1 inh-2 = DAX1 (NR0B1) inhibitors, primary screen, cell-based, HEK293, Gal4-DAX1, luciferase luminescence; HEK293 Gal4-DAX1 luciferase reporter; actives 0.99% (n = 340,000); inhibition, % at 6.75 µM; Nuclear receptor subfamily 0 group B member 1 (Homo sapiens), P51843;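 active = inhibition above the mean over all tested compounds plus 3 SD, cut at about 4.2% in these data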;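 also: inhibition shows as a rise in luminescence from relieved DAX1 repression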
Target sequence (P51843 207-470 limits assumed): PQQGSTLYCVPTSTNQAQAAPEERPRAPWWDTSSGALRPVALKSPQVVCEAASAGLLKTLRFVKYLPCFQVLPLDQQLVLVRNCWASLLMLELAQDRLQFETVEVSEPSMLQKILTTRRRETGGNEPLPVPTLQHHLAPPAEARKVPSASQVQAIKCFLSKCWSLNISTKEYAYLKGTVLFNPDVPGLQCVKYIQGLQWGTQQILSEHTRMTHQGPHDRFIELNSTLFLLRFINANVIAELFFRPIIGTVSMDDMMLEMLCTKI
hcDAF-12 act = H. contortus DAF-12 nuclear receptor activators, primary screen, cell-based, luminescence, HEK293, lit1-tk-luc reporter | activation, % at 6.8 µM | actives 1.4% (n = 370,000) | HEK293 hcDAF-12 lit1-tk-luc reporter; 0% DMSO, 100% Δ7-dafachronic acid;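 active = activation above the mean of all tested compounds plus 3 SD, cut at about 5.5% in these data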
hgDAF12 agonist = H. glycines DAF-12 receptor agonists, primary screen, cell-based, luminescence, HEK293, GAL4 fusion, UAS-luciferase. Nuclear hormone receptor DAF-12 (Heterodera glycines), GAL4 fusion. HEK293 GAL4-hgDAF12 UAS-luciferase reporter, agonist luminescence; normalized to butyrate control. activation, % at 6.8 µM. actives 1.8% (n = 370,000);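 active = activation above a cutoff set at the mean of all screened compounds plus 3 SD, cut at about 10% in these data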
DAX1 conf = DAX1 (NR0B1) inhibitors relieving SF-1 repression, confirmation, cell-based, luminescence, HEK293T, full-length DAX-1, SF-1 activated StAR promoter; HEK293T StAR-promoter luciferase reporter, SF-1/DAX-1 repression; actives 87% (n = 2,400); inhibition, % at 6.8 µM; AID 652134, 2013; shares compounds with DAX1 inh-1;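 active = inhibition above the average of every tested compound plus 3 SD, cut at about 3.8% in these data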
SF1 mutant ctr = StAR reporter signal changes without DAX1, counter-screen for DAX1 inhibitor project, cell-based, luminescence, AF-2 mutant SF-1, transactivation. shares compounds with DAX1 inh-1. HEK293 StAR-luciferase, SF-1 AF2 mutant. inhibition, % at 6.8 µM. actives 78% (n = 2,400). AID 652136, 2013;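 active = inhibition above the mean of all tested compounds plus 3 SD, cut at about 3% in these data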
Large screens that a line does not name were inactive (follow-up assays come after a bar, where shown).

CCc1ccc(C(=O)NNC(=O)Cn2c(=O)cnc3ccccc32)cc1	DAX1 inh-1 5.4 | DAX1 conf inactive | SF1 mutant ctr inactive
CC(C)Oc1ccc(C2CC(=O)N(c3ccc(C(=O)O)cc3)C2=O)cc1 (configuration not stated)	none
CC(C)c1ccc(-c2nc3ccccc3s2)cc1	none
O=S1(=O)c2ccc(N3CCC[C@H]3CO)cc2OCCCN1C1CC1	none (no result: DAX1 inh-2)
COC(=O)c1ccc2nc(-c3ccccc3)c(Cc3ccccc3OC)n2c1	DAX1 inh-1 4.8 (no result: DAX1 inh-2) | DAX1 conf inactive | SF1 mutant ctr inactive
CC(C)CN1C(=O)C[C@]2(C(=O)N(C)c3ccc(NS(=O)(=O)C4CC4)cc32)C1c1ccccc1 (some centres not stated)	none (no result: DAX1 inh-2)
CNc1nc(-c2c[nH]c3ccccc23)cs1	none
CCOC(=O)C1=CCN(S(=O)(=O)c2ccc(Cl)cc2)C1c1ccc(Br)cc1 (configuration not stated)	none (no result: DAX1 inh-2)
CCC(c1nnnn1-c1ccc2c(c1)OCCO2)N1CCN(CC)CC1 (configuration not stated)	DAX1 inh-1 5.4 (no result: DAX1 inh-2) | DAX1 conf inactive | SF1 mutant ctr inactive
CC(C)N1CCCCC(NC(=O)COCc2ccccc2)C1=O (configuration not stated)	none (no result: DAX1 inh-2)
Clc1ccc([C@H]2OC[C@@]3(CNCCc4c[nH]c5ccccc45)CS[C@H](c4ccc(Cl)cc4)N23)cc1	none (no result: DAX1 inh-2)
O=C(Nc1ccc2c(c1)OCCO2)c1ccccc1F	DAX1 inh-1 4.8, hcDAF-12 act 5.7, hgDAF12 agonist 11 | DAX1 conf 14 | SF1 mutant ctr 6.2
CCCCCCC[C@@H](C/C=C/CCC(=O)N(C)C/C(=C/Cl)C/C(=C\C(=O)N1CC(OC)=CC1=O)OC)OC	DAX1 inh-1 19 | DAX1 conf 6.2 | SF1 mutant ctr inactive
Cc1ccnc(NC(=O)c2cccc(S(=O)(=O)N3CCOCC3)c2)c1	DAX1 inh-1 6.1, hgDAF12 agonist 11 | DAX1 conf 4.7 | SF1 mutant ctr inactive
COc1ccc(C2Nc3ccccc3C(=O)N2Cc2ccc(C)o2)cc1COc1c(C)cccc1C (configuration not stated)	none (no result: DAX1 inh-1, SMARCA2 activ, DAX1 inh-2)
Cc1cc(=O)oc2cc(NC(=O)c3ccccc3C(=O)O)ccc12	none
CCOC(=O)N1CCC(NC(=O)Cn2ncc3ccccc32)CC1	none
CC(C)CNC(=O)OCc1cn(Cc2c(F)cccc2F)nn1	none (no result: DAX1 inh-2)
CN1CCN(c2ccc(NC(=O)c3ccco3)cc2Cl)CC1	DAX1 inh-1 15, hcDAF-12 act 5.9 | DAX1 conf 12 | SF1 mutant ctr 5.2
COc1ccc(CN2C(=O)c3ccnn3CC2(C)c2nnnn2-c2c(C)cccc2C)cc1 (configuration not stated)	none (no result: DAX1 inh-2)
C[C@@H]1CN(c2ccc(N3CCNC[C@H]3C)cc2C#N)C[C@H](C)O1	none (no result: DAX1 inh-2)
CC1(C)CC(=O)C=C(c2ccc(-c3ccc4[nH]ccc4c3)cc2)C1=O	DAX1 inh-1 5.3 | DAX1 conf 12 | SF1 mutant ctr inactive
O=C(CCN1C(=O)/C(=C\C=C\c2ccccc2)SC1=S)Nc1cccc(C(=O)O)c1	DAX1 inh-1 4.9 | DAX1 conf 6.2 | SF1 mutant ctr inactive
COc1ccc(/C(N)=N/OC(=O)C2CCCCC2)cc1OC	DAX1 inh-1 6.0 | DAX1 conf inactive | SF1 mutant ctr 3.6
Cc1ccc(S(=O)(=O)N(C)CC(=O)N2CCCCCCC2)cc1	none
COc1ccc(/C(N)=N/OC(=O)C2CCCCC2)cc1	DAX1 inh-1 5.9 | DAX1 conf 8.9 | SF1 mutant ctr 5.8
Cc1ccc2nc(-c3ccccn3)c(N)n2c1	DAX1 inh-1 5.4, hgDAF12 agonist 11 (no result: DAX1 inh-2) | DAX1 conf 15 | SF1 mutant ctr 6.8
COc1ccc(Nc2nc3ccccc3s2)cc1	DAX1 inh-1 5.5, DAX1 inh-2 4.3, hgDAF12 agonist 27 | DAX1 conf 12 | SF1 mutant ctr 7.3
O=c1oc2cc(O)ccc2cc1-c1nc2ccccc2o1	DAX1 inh-1 5.4 (no result: DAX1 inh-2) | DAX1 conf 6.4 | SF1 mutant ctr 3.3
CCCOc1ccc(C(=O)Nc2ccc3c(c2)OCO3)cc1	DAX1 inh-1 10 | DAX1 conf 9.6 | SF1 mutant ctr 4.9
O=C(O)c1cccc(N/N=C/c2ccc(F)c(F)c2)c1	DAX1 inh-1 5.0 | DAX1 conf 11 | SF1 mutant ctr 7.2
COc1ccc(-c2ccnc3c(Br)c(C)nn23)cc1	DAX1 inh-1 4.8 | DAX1 conf inactive | SF1 mutant ctr inactive
Cc1cccc(N(C)S(=O)(=O)c2ccc(-c3cnc(C4CC4)o3)cc2)c1	DAX1 inh-1 7.6 | DAX1 conf 15 | SF1 mutant ctr inactive
CC(=O)c1cnc2cc(C)nn2c1C	none
CN(C)CCCNc1cc(C(C)(C)C)nc2c(-c3ccc(Cl)cc3)cnn12	none
Cc1cc(C(=O)Nc2nnc(C3CCCCC3)s2)cs1	none
CN1C2=N[C@@H](c3ccc4ccccc4c3)CC(=O)N2/C(=C\c2ccccc2)[C@H]1c1ccccc1	none (no result: DAX1 inh-1, SMARCA2 activ, DAX1 inh-2)
Cc1ccc(-c2cc(C(=O)N3CCCC3)no2)cc1	DAX1 inh-1 4.9 | DAX1 conf 8.6 | SF1 mutant ctr inactive
COC(=O)c1cc2c(c3c4cc(F)ccc4n(S(=O)(=O)c4ccc(OC)cc4)c13)C(=O)N(C)C2	none (no result: DAX1 inh-2)
C[C@H]1[C@@H](OC(=O)Oc2ccc([N+](=O)[O-])cc2)CC[C@@]23CCCN2C(=O)CCC[C@@H]13	none (no result: DAX1 inh-1, SMARCA2 activ, DAX1 inh-2)
Cn1nccc1C(=O)Nc1ccc2c(c1)OCO2	DAX1 inh-1 4.7 | DAX1 conf 5.8 | SF1 mutant ctr 3.9
O=C(Nc1ccc(F)cc1F)c1csc(-c2cccs2)n1	ssDAF12 agonist 2.1, DAX1 inh-1 7.0, hgDAF12 agonist 12.7 | DAX1 conf 9.3 | SF1 mutant ctr 6.7
